Experiment [1] deals with Lysosomal acid glucosylceramidase (Homo sapiens) (UniProt P04062). The experiment can be described thus: Glucocerebrosidase-p2 (AID 348; in the data active = potency below about 10 µM; also: potency is read from the fitted curve at half-maximal effect). The conditions noted are these: purified GBA, blue fluorogenic substrate, 40 min. Put shortly: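 Compounds titrated from 0.6 nM upwards against 0.2 nM enzyme in pH 5.9 citric acid/KH2PO4, taurocholate, tween-20; blue fluorogenic substrate 80 uM, 40 min room temperature, stopped and read Ex 365/Em 440 for AC50.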

Experiment [2] is described as follows: AP1 Signaling Pathway (AID 357; active = well fitted curve in either direction with a large enough effect, not every such curve was filed as active;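 also: ME-180 reporter cells stimulated with EGF at its EC50 level; % is scaled to controls: 0 for no effect and ±100 for the full control effect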). The settings on record: ME-180 AP-1-bla reporter, EGF-induced, beta-lactamase ratio, 5 h; at 7.69 µM (top of the series) unless noted. Put shortly:
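A ratiometric CCF4 readout (405 nm excitation; 460 and 530 nm emission) quantified AP-1-driven beta-lactamase in ME-180 cells after 5 h with compound and EC50 EGF; AC50 values were derived for activators and inhibitors.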

A short description of experiment [3]: NFAT Signaling Pathway (AID 444; active = well fitted curve in either direction with a large enough effect, not every such curve was filed as active;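 also: carbachol stimulus at about its EC50 of 1 µM final; % is scaled to controls: 0 for no effect and ±100 for the full control effect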). The settings on record: Jurkat NFAT-bla M1, carbachol, beta-lactamase ratio, 5 h; at 7.69 µM (top of the series) unless noted. Put shortly: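 Read-out: CCF4 FRET ratio (460 nm/530 nm) after 1 h RT dye loading, used for %activity and AC50 from titration series. Cells: Jurkat NFAT-β-lactamase/M1 line, treated with compound plus 1 uM carbachol for 5 h, 37 °C.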

Experiment [4] is described as follows: Stat Signaling Pathway (AID 446; active = well fitted curve in either direction with a large enough effect, not every such curve was filed as active;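 also: ME-180 cervical cancer cells given 40 pM IL-6 alongside compound; SIE-controlled beta-lactamase reporter measured as 460/530 nm FRET emission ratio; % is scaled to controls: 0 for no effect and ±100 for the full control effect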). The conditions noted are these: ME-180 SIE beta-lactamase reporter, IL-6 stimulated, 5 h; at 7.69 µM (top of the series) unless noted. The procedure, abridged:
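Reporter line: ME-180 cervical carcinoma, SIE-beta-lactamase. Treatment: compound with 40 pM IL-6, 5 hrs, 37 C, in low-serum OPTI-MEM with 10 mM HEPES pH 7.3. Detection: 460/530 nm fluorescence.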

Experiment [5] addresses Glucocorticoid receptor (Homo sapiens) (UniProt P04150). The experiment can be described thus: GR-GFP Redistribution (AID 450;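 active = compounds whose dose series gives a full or clear partial fitted curve of increased nuclear translocation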; also: potency is read from the fitted curve at half-maximal effect). The settings on record: U2OS GR-GFP nuclear translocation, laser cytometry, 2 h.
For experiment [6] the target is unchanged. The experiment can be described thus: GR-EFC Redistribution (AID 451; calls by dose curve; also: potency is read from the fitted curve at half-maximal effect). The conditions noted are these: CHO-K1 GR-EFC translocation, beta-gal luminescence, 2 h. Put shortly: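 Translocation of GR-ED fusion to nuclear EA restores b-gal, read by luminescence after 1 h room-temperature detection. Engineered CHO-K1 biosensor cells, 1,000/well, exposed 2 h at 37 C to titrations up to 46 uM final.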

For experiment [7], the target named is Mitogen-activated protein kinase 10 (Mus musculus) (UniProt Q61831). Nature of the experiment: JNK3 AlphaScreen Assay (AID 530; active = well fitted curve in either direction with a large enough effect, not every such curve was filed as active;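 also: kinase came from lysate of stimulated human HepG2 cells; signal reports phosphorylation of biotinylated GST-cJun 1-79 at Ser73 with 10 µM ATP; % is scaled to controls: 0 for no effect and ±100 for the full control effect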). The settings on record: JNK3 lysate, c-Jun phosphorylation; series mostly up to 57.1 µM. The procedure, abridged: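 Room-temperature AlphaScreen kinase assay; pre-activated HepG2 lysate as JNK3 source, biotin-GST-cJun(1-79) substrate, 10 uM ATP, compound 15 min preincubation.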
Background: Bead proximity is the source of the signal in Alpha formats.

The target of experiment [8] is Dual specificity protein kinase CLK4 (Homo sapiens) (UniProt Q9HAZ1). The experiment can be described thus: qHTS Assay for Inhibitors of CDC-like Kinase 4 (Kinase-Glo Assay) (AID 1770). Also: nearly all actives have a fitted effect of over 65% in size. Also: potency is read from the fitted curve at half-maximal effect. The settings on record: recombinant Clk4, Kinase-Glo ATP depletion luminescence; series mostly up to 66.7 µM. The procedure, abridged: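 Substrate mix (RS peptide 100 uM, ATP 1 uM) dispensed, compound pinned in, then Clk4 added to 25 nM final. Incubated 4.5 h at RT; Kinase-Glo reagent added, luminescence read after 5 min.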
A general note: Quantitative high-throughput screening tests each substance at several concentrations.

The target is the same in experiment [9]. The experiment can be described thus: qHTS Assay for Inhibitors of CDC-like Kinase 4 (ADP-Glo Assay) (AID 1771). Also: nearly all actives have a fitted effect of over 70% in size. Also: potency is read from the fitted curve at half-maximal effect. The settings on record: recombinant CLK4, ADP-Glo luminescence; series mostly up to 80 µM. Put shortly: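 Clk4 (25 nM) was incubated 1 hr at room temperature with 100 uM RS repeat peptide and 1 uM ATP in buffer with 2 mM MgCl2, 0.5 mM EGTA, 2.5 mM DTT. ADP formed was quantified by ADP-Glo luminescence.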

Experiment [10] can be described thus: Primary qHTS for small molecule stabilizers of the endoplasmic reticulum resident proteome: Secreted ER Calcium Modulated Protein (SERCaMP) assay (AID 1508630). Also: % is scaled to controls: 0 for no effect and ±100 for the full control effect. The settings on record: SH-SY5Y GLuc-SERCaMP (Gaussia luciferase released on ER calcium loss) secretion, thapsigargin, luminescence; series mostly up to 38.4 µM. Put shortly:
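GLuc-SERCaMP-expressing SH-SY5Y cells, pretreated 16 h with compound, are challenged with thapsigargin to empty ER calcium stores; after 4 h, coelenterazine is added directly to the medium and luminescence is imaged.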

Experiment [11] deals with Ubiquitin carboxyl-terminal hydrolase 1 (Homo sapiens) (UniProt O94782). The experiment can be described thus: Inhibitors of USP1/UAF1: Pilot qHTS (AID 504865). Also: nearly all actives have a fitted effect of over 35% in size. Also: potency is read from the fitted curve at half-maximal effect. The settings on record: purified USP1/UAF1, Ub-rhodamine cleavage fluorescence; series mostly up to 54.9 µM. Put shortly:
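In 50mM HEPES pH 7.8 containing 0.5mM EDTA, 1mM TCEP, 0.1 mg/ml BSA and 0.01% Tween-20, 1nM USP1/UAF1 is exposed to compound for 15 min, then Ub-Rho (150nM final) is added and fluorescence is read over time.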

The target of experiment [12] is Cytochrome P450 1A2 (Homo sapiens) (UniProt P05177). Nature of the experiment: p450-cyp1a2 (AID 410; calls by dose curve; also: potency is read from the fitted curve at half-maximal effect). The conditions noted are these: recombinant CYP1A2, luciferin-ME demethylation, luminescence; series mostly up to 57 µM. The procedure, abridged:
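Human CYP1A2 (20nM) demethylated Luciferin-ME at its Km (100uM) in 100mM KPO4. After 10 min compound preincubation, NADPH regeneration ran the reaction 60 min at room temperature. Luciferin was read by luminescence, normalized to 57 uM furafylline.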

The target in experiment [13] is 3',5'-cyclic-AMP phosphodiesterase 4B (Homo sapiens) (UniProt Q07343). The experiment can be described thus: qHTS Assay for Inhibitors of PDE-IV (AID 607; active = well fitted activation curve with a large enough effect in the main read-out, with a control signal flat, not every such curve was filed as active; also: % of control where 0% means no effect). The conditions noted are these: HEK293 ACTOne CNG channel cells, membrane potential fluorescence; series mostly up to 22.9 µM. The procedure, abridged:
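Cell-based read-out of cAMP via a modified cyclic nucleotide-gated channel and membrane potential dye (535/590 nm) in HEK293 cells expressing PDE4 endogenously. Compounds tested up to 22.9 uM final; 100 uM RO 20-1724 reference.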

Experiment [14] concerns the target Cytochrome P450 3A4 (Homo sapiens) (UniProt P08684). Nature of the experiment: qHTS Assay for Activators of Cytochrome P450 3A4 (AID 885). Also: nearly all actives have a fitted effect of over 65% in size. The settings on record: recombinant CYP3A4, Luciferin-PPXE luminescence, 60 min; series mostly up to 57.1 µM. Put shortly: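 Signal was normalized against complete inhibition by 57 uM ketoconazole. The reaction used 20nM CYP3A4 with 25uM Luciferin-PPXE, 10-min compound preincubation and a 60-min NADPH-supported step at RT.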

Experiment [15] shares this target. Nature of the experiment: qHTS Assay for Inhibitors and Substrates of Cytochrome P450 3A4 (AID 884). Also: potency is read from the fitted curve at half-maximal effect; nearly all actives have a fitted effect of over 50% in size. The settings on record: recombinant CYP3A4, Luciferin-PPXE luminescence; series mostly up to 57.1 µM. Put shortly:
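20 nM human CYP3A4 with 25 uM Luciferin-PPXE (at KM) in 200 mM KPO4, preincubated 10 min with compound; NADPH regeneration started a 60 min RT reaction. Luciferin detected by luminescence, normalized to 57 uM ketoconazole as full inhibition.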

For experiment [16], the target named is Cytochrome P450 2C19 (Homo sapiens) (UniProt P33261). The experiment can be described thus: qHTS Assay for Inhibitors and Substrates of Cytochrome P450 2C19 (AID 899). Also: potency is read from the fitted curve at half-maximal effect; nearly all actives have a fitted effect of over 60% in size. The conditions noted are these: recombinant CYP2C19, luciferin-H EGE luminescence; series mostly up to 57.1 µM. The procedure, abridged: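 Luminescence readout of luciferin formed from 10uM Luciferin-H EGE (KM level) by 5 nM CYP2C19 in 50mM KPO4. 60 min NADPH-driven reaction at 37C after 10 min compound preincubation; data scaled to 57uM ketoconazole inhibition.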

Experiment [17] can be described thus: qHTS Assay for Identification of Small Molecule Agonists for Hypoxia Response Element Signaling Pathway (AID 914; active = well fitted activation curve with a large enough effect in the signal ratio, with a control signal flat, not every such curve was filed as active; the % refers to the signal ratio; also: % of control where 0% means no effect). The settings on record: ME-180 (cervical carcinoma) HRE-bla reporter, beta-lactamase ratio, CoCl2, 17 h; activation: hits give high values. Put shortly:
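Reporter activity (beta-lactamase, CCF4 460nm/530nm ratio) in HRE-bla ME-180 cells is recorded after 17 h compound exposure with EC50 CoCl2 at 37 degrees Celsius. AC50 values come from titration data.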

Unmarked numbers belong to inactive results. Records with an inconclusive call do not appear. Activity calls are given as the source filed them. Unless noted, calls follow the shape of the dose curve; as a rule, active = well fitted curve in the direction sought with a large enough effect; inconclusive = small, poorly fitted or top-dose-only effect, or another doubt; inactive = no such curve, though single readings can be large; an effect the other way counts as inactive or inconclusive.

Sequence of Dual specificity protein kinase CLK4 (Homo sapiens) (Q9HAZ1 whole entry, looked up): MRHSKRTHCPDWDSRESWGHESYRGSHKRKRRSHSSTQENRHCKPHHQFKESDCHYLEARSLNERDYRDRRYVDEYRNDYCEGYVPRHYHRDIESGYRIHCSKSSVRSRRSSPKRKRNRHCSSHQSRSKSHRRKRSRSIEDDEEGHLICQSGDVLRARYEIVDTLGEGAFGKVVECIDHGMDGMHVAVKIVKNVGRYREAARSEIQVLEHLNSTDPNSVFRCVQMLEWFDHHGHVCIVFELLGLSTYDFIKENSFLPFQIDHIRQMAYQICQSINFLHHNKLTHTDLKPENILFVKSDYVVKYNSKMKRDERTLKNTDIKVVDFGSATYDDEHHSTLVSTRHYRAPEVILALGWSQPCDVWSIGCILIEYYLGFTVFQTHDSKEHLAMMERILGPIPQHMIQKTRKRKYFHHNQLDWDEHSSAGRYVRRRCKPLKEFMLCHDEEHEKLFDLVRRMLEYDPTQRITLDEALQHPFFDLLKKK
Sequence of Lysosomal acid glucosylceramidase (Homo sapiens) (P04062 whole entry, looked up): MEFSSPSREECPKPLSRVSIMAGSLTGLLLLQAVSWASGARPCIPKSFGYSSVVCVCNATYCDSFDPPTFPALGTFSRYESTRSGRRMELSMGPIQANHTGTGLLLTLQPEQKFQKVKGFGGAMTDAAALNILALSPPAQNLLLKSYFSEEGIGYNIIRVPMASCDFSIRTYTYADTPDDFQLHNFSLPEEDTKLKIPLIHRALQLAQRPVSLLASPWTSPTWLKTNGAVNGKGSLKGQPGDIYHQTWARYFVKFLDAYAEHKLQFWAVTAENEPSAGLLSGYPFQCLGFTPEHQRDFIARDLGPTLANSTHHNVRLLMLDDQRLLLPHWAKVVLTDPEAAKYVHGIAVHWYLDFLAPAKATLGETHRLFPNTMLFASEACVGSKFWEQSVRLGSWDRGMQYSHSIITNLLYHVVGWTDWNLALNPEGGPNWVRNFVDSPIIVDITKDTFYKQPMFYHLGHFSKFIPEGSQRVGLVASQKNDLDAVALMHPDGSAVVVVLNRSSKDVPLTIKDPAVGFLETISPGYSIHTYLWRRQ
Sequence of Ubiquitin carboxyl-terminal hydrolase 1 (Homo sapiens) (O94782 whole entry, looked up): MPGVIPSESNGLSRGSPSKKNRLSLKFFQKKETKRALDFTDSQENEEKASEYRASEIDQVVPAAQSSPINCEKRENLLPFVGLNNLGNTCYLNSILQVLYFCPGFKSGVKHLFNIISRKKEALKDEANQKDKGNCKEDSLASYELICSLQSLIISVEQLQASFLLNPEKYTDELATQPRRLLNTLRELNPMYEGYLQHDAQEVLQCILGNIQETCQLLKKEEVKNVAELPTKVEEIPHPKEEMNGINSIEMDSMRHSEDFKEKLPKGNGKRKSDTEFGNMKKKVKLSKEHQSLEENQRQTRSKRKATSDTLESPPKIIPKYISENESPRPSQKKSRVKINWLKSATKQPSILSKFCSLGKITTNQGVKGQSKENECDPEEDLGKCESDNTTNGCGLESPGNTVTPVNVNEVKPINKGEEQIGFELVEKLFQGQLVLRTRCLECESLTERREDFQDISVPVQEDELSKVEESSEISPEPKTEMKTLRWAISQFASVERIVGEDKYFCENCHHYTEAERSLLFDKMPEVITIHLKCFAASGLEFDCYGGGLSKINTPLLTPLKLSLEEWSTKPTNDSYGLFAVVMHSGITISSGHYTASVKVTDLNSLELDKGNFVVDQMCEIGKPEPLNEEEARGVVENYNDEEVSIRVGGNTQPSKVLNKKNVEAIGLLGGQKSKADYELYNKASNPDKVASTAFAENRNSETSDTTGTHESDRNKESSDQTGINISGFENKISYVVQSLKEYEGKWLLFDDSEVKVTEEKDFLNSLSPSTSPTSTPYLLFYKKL
Sequence of Glucocorticoid receptor (Homo sapiens) (P04150 whole entry, looked up, the tested form may be a part): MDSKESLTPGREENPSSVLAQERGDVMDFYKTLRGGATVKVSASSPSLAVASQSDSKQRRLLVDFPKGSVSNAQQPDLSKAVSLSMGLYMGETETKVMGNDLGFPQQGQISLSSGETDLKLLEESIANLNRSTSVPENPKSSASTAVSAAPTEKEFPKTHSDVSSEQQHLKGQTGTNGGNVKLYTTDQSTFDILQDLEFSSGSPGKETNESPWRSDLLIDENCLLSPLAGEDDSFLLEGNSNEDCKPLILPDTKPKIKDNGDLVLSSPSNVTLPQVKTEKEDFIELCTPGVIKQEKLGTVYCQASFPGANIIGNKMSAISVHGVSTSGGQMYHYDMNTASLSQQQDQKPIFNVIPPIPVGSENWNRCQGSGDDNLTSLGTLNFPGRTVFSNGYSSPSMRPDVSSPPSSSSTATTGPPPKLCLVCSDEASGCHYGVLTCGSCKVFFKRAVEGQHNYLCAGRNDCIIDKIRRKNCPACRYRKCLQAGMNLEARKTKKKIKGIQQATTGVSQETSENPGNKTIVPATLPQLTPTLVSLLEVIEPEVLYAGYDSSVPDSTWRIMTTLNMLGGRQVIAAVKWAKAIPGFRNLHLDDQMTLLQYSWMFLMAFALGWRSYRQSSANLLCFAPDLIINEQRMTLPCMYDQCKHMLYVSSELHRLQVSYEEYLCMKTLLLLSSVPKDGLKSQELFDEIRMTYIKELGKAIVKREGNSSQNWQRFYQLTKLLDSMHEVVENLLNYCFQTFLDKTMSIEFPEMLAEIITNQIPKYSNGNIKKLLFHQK
Sequence of Cytochrome P450 3A4 (Homo sapiens) (P08684 whole entry, looked up): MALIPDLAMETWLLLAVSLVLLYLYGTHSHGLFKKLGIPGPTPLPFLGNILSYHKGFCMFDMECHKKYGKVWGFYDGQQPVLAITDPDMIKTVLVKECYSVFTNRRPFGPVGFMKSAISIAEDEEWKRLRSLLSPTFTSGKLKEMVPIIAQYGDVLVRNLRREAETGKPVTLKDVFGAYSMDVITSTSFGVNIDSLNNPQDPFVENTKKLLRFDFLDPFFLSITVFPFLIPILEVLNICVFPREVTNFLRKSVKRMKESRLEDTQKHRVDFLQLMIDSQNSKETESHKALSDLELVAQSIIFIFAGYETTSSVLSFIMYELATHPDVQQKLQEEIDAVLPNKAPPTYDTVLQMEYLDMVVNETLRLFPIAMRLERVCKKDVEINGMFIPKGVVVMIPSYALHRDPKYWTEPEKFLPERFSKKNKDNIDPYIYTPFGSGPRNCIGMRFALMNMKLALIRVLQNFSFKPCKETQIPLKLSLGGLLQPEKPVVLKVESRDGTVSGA
Sequence of 3',5'-cyclic-AMP phosphodiesterase 4B (Homo sapiens) (Q07343 whole entry, looked up): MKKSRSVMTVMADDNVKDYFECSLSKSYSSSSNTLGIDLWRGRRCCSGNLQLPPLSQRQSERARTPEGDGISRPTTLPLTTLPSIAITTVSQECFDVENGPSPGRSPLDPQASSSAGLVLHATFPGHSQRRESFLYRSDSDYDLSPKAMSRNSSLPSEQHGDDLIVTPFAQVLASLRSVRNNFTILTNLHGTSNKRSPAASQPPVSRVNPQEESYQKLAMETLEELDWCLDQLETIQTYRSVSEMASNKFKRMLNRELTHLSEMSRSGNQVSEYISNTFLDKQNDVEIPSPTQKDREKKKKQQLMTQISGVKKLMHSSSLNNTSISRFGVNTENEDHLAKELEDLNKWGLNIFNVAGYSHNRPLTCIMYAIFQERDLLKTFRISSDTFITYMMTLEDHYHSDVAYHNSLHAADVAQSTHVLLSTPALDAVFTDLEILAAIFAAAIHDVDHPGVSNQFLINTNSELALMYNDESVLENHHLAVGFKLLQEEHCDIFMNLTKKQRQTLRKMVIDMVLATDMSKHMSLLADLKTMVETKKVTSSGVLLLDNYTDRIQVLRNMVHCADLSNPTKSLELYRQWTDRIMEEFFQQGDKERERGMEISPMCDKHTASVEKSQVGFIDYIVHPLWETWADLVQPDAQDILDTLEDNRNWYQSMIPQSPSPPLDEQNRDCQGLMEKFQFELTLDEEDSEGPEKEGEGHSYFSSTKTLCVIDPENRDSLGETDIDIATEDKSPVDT
Sequence of Cytochrome P450 1A2 (Homo sapiens) (P05177 whole entry, looked up): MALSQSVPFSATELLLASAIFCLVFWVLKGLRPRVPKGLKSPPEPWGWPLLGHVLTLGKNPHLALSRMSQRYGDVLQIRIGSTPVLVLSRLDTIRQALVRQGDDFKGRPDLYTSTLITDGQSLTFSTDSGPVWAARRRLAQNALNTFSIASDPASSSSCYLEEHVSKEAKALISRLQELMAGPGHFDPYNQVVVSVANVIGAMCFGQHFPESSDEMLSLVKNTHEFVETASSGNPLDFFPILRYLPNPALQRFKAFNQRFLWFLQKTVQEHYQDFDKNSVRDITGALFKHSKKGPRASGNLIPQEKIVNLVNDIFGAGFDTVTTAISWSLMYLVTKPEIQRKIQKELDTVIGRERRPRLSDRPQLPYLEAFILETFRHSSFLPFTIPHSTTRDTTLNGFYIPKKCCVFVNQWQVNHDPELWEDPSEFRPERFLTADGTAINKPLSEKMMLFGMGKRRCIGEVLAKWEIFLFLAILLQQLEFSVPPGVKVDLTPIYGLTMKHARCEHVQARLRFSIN
Sequence of Cytochrome P450 2C19 (Homo sapiens) (P33261 whole entry, looked up): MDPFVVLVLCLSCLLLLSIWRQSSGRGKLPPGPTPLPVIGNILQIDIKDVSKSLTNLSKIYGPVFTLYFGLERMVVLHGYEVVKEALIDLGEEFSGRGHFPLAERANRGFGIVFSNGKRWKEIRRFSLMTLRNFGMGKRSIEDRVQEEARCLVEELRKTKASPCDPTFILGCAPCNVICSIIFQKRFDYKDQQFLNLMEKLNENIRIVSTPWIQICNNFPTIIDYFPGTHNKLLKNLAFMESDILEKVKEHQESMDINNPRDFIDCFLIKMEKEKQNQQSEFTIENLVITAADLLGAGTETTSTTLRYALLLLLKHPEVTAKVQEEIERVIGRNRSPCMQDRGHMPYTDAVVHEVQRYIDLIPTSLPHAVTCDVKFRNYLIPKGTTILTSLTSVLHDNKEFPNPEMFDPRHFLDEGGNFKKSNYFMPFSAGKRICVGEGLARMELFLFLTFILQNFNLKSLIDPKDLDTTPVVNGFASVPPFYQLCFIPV

Consider `N#Cc1ccccc1-c1ccc2ncnc(NCc3ccccc3)c2c1`, for which the Potency is > 11.4 µM in [1]; > 46 µM in experiment [5]; > 46 µM in experiment [6]; 5.01 µM (active) in experiment [8]; 7.94 µM (active) in experiment [9]. Moreover, the activity change, negative = inhibition in experiment [2] is -20.7%; in [3], 16.5%. Besides, the activity, negative = inhibition in experiment [4] was 27.7%. Also, in experiment [7], the Potency result is “inactive”. Moreover, the result in experiment [10] was inactive.

On to `CS(=O)(=O)Nc1cccc(-c2nc(-n3ccnc3)c3ccccc3n2)c1`, for which the Potency in [1] is > 11.4 µM; in [5], > 46 µM; in experiment [6], > 46 µM; in experiment [8], 15.8 µM (active); in experiment [9], 20 µM (active). Also, the activity change, negative = inhibition is -3.92% in experiment [2] and 4.67% in experiment [3]. Moreover, in experiment [4], the activity, negative = inhibition was -7.2%. Moreover, the Potency result in experiment [7] and in [11] was “inactive” in each case. Besides, the result in experiment [10] was inactive.

As to `COc1ccc(Oc2ncc3nc(-c4ccc(F)cc4)c(=O)n(Cc4cccs4)c3n2)cc1`, the Potency was > 11.4 µM in experiment [1], 5.01 µM (active) in [12], > 9.22 µM in [5] and > 46 µM in experiment [6]. In addition, the activity change, negative = inhibition in experiment [3] was -29.2%. Further, the activity, negative = inhibition in [4] is -8.36%. Moreover, the Potency result in [7], in experiment [13], in experiment [14], in experiment [8], in experiment [9] and in [11] was “inactive” each time. The result in experiment [10] was inactive.

Take `COc1ccccc1CNc1cc(-c2ccccc2Cl)ncn1`: the Potency in experiment [1] is > 11.4 µM; in experiment [5], > 46 µM; in [6] it was > 46 µM; in experiment [8] it was 25.1 µM (active); in experiment [9], 15.8 µM (active). Moreover, the activity change, negative = inhibition in [2] was -13.2%; in experiment [3], 0.444%. For the same compound, the activity, negative = inhibition in experiment [4] was -1.65%. The Potency result in [7], in experiment [14] and in experiment [11] was “inactive” in each case. In [10], the result was inactive.

Turning to `COc1cccc(-c2nccc(NCc3ccccc3)n2)c1`, the Potency in experiment [1] is > 11.4 µM; in experiment [12] it was 0.501 µM (active); in [5], > 46 µM; in [6] it was > 46 µM; in experiment [15] it was 3.98 µM (active); in [16] it was 7.94 µM (active). Moreover, the Potency in experiment [8] is 15.8 µM (active); in [9] it was 15.8 µM (active); in experiment [11] it was 25.1 µM (active). Moreover, in experiment [3], the activity change, negative = inhibition is 15.6%. Also, in [4], the activity, negative = inhibition was -13.5%. In addition, the Potency entry in experiment [7] and in [14] was “inactive” in each case. The outcome in experiment [10] was inactive.

As for `CN(C)C(=O)c1ccc(-c2cc(NCc3cccs3)ncn2)cc1`, the Potency was > 11.4 µM in experiment [1]; > 46 µM in experiment [5]; > 46 µM in experiment [6]; 20 µM (active) in [8]; 22.4 µM (active) in [9]. Also, the activity change, negative = inhibition in [2] is -17.2%; in experiment [3], 3.58%. Moreover, in [4], the activity, negative = inhibition is 5.59%. Also, the Potency entry in [7] and in experiment [11] was “inactive” each time. In experiment [10], the outcome was inactive.

On to `CN1CCN(c2ncnc3ccc(-c4cccnc4)cc23)CC1`, for which the Potency in [1] is > 11.4 µM; in [5], > 46 µM; in [6], > 46 µM; in [8], 12.6 µM (active); in experiment [9] it was 14.1 µM (active). In addition, the activity change, negative = inhibition in experiment [2] was -5.19%; in experiment [3], 17%. For the same compound, in experiment [4], the activity, negative = inhibition is 2.81%. The Potency entry in experiment [7], in experiment [13], in experiment [14] and in [11] was “inactive” in each case. In addition, in experiment [17], the activation was -3.4%. Moreover, the result in experiment [10] was inactive.

(Values after PubChem BioAssay (NCATS).)
